KB-3-1 cytotox: kills parental KB-3-1 adenocarcinoma cells | Potency, µM (titrated, usually from 46.1 µM), most hits filed as cytotoxic | KB-3-1 viability, CellTiter-Glo ATP luminescence, 72 h | 400,000 tested, 1.4% active | AID 1347075; note: potency is the fitted concentration of half-maximal effect; % is set by controls: 0 for no effect and ±100 for the full control effect; nearly all actives have a fitted effect of over 60% in size
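72 h, 37 °C compound treatment of KB-3-1 parental cells; CellTiter-Glo added, 10 min, luminescence read. Data corrected against DMSO-only plates and normalized before curve fitting.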
SW480 rereplic: DNA re-replication induction in SW480 cells; SW480 DNA re-replication, Hoechst DNA content imaging, 48 h; Potency, µM (titrated, usually from 46.1 µM), for the others: at the top dose re-replication activation, most hits filed as activators; 340,000 tested, 1.8% active; note: potency is the fitted concentration of half-maximal effect; % of control where 0% means no effect; nearly all actives have a fitted effect of over 55% in size
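Treated cells incubate 48 hr (37 C, 5% CO2), are stained 40 min with Hoechst, and nuclear fluorescence is enumerated; a rise in nuclei with high DNA signal marks re-replication.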
MCF10A rereplic: DNA re-replication induction in MCF 10a cells. MCF 10A DNA re-replication, Hoechst nuclear intensity, 48 h. Potency, µM (highest dose often 46.1 µM), for the others: at the top dose activity, positive = re-replication, most hits filed as activators. 350,000 tested, 2.9% active. AID 624296; note: potency is the fitted concentration of half-maximal effect; % of control where 0% means no effect; nearly all actives have a fitted effect of over 50% in size
IL1B secr inh: inflammasome signaling inhibition, IL-1 beta readout; THP-1 LPS/ATP IL-1B secretion, AlphaLISA, 16 h; stronger effect = lower value; activity change, % at 57.5 µM; 360,000 tested, 4.7% active; in the data active = activity change below about -50%; inconclusive = mostly about -30% to -49%; note: % is set by controls: 0 for no effect and ±100 for the full control effect
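THP-1 cells pretreated 1 hr with compounds (up to 57.5 uM final), then stimulated with LPS (250 ng/mL final) plus ATP (1.25 mM final); secreted IL-1B measured by AlphaLISA after 16 hr, decreased signal indicating inhibition.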
KB-V1 cytotox: kills drug-selected multidrug resistant KB-V1 cells | Potency, µM (titrated, usually from 46.1 µM), usual class: cytotoxic | 400,000 tested, 3.4% active | AID 1347076 | KB-V1 MDR cells viability, CellTiter-Glo, 72 h; note: potency is the fitted concentration of half-maximal effect; % is set by controls: 0 for no effect and ±100 for the full control effect; nearly all actives have a fitted effect of over 60% in size
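Readout: CellTiter-Glo luminescence, 10 min after addition. Cells: KB-V1 MDR subline, 72 h at 37 degrees C with compound. Analysis: corrected, normalized data fitted to concentration-effect curves.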
* marks the source's active call; other numbers are inactive results; i = inactive; ? = inconclusive; . = no result given. Shown are actives, neighbours in structure and some others; about 9.9% of the full set was active somewhere. Unless noted, calls come from the whole dose curve; as a rule, active = well fitted curve in the direction sought with a large enough effect; inconclusive = small, poorly fitted or top-dose-only effect, or another doubt; inactive = no such curve, though single readings can be large; an effect the other way counts as inactive or inconclusive.

SMILES	KB-3-1 cytotox	SW480 rereplic	MCF10A rereplic	IL1B secr inh	KB-V1 cytotox
Cc1c(C)c2cc(Cl)c(OCC(=O)NCCCn3ccnc3)cc2oc1=O	i	-4%	-30%	?	i
COc1ccccc1NC(=O)Nc1nnc(C(C)C)s1	i	-4%	-6%	11	i
CC(C)Oc1cc(NC(=O)CS(=O)CC(=O)Nc2cccc(C(F)(F)F)c2)c(Cl)cc1Cl (stereo not drawn)	i	1%	3%	-63*	i
CCOC(=O)c1nn(-c2ccc(C)cc2)c(=O)cc1OCC(=O)N1CCN(c2ccccc2)CC1	i	-105%	4%	-6	i
CCN(CC)S(=O)(=O)c1ccc(C(=O)Nc2cccc(C)c2)cc1	i	-2%	?	?	i
CC1CCN(C(=O)C2CCN(S(=O)(=O)c3cc(Cl)ccc3Cl)CC2)CC1	i	8%	-6%	-66*	?
Cc1c(C(=O)NCCSCc2ccc(Cl)cc2Cl)cccc1[N+](=O)[O-]	?	20%	?	-58*	26µM*
Cc1cccc2nc(CSc3nc4ccc([N+](=O)[O-])cc4[nH]3)c(Br)n12	?	17%	1%	-14	12µM*
CCCCCCc1cc2cc(C(=O)NCc3ccccc3)c(=N)oc2cc1O	i	?	7.3µM*	-17	i
O=C1CC(/C=C/c2ccncc2)=Nc2ccccc2N1	?	16µM*	?	.	?
N=c1c2c(ncn1CCN1CCOCC1)Oc1ccc3ccccc3c1C2c1ccccc1 (stereo not drawn)	i	-11%	0%	?	i
COc1ccc(CN(C)c2ccc(-c3nc(-c4ccc(OC)c(OC)c4)no3)cc2[N+](=O)[O-])cc1	i	.	.	.	i
O=C(Nc1nc(-c2ccccc2)cs1)c1ccccc1NS(=O)(=O)c1ccc(F)cc1	6.5µM*	-1%	16µM*	-50*	16µM*
CCOC(=O)c1ccccc1NC(=O)c1cc(S(=O)(=O)N2CCOCC2)ccc1F	i	-2%	1%	-54*	i
C=CCn1c(SCC(=O)N2CCOCC2)nc2sc(CC)cc2c1=O	i	-6%	-5%	-9	4.6µM*
Cc1ccc(NC(=S)NNC(=S)Nc2ccc(C)cc2)cc1	3.7µM*	-5%	25%	-1	?
CCc1c(O)nc(SCC(=O)Nc2ccccc2)n(-c2ccccc2C)c1=O	i	.	.	29	i
COC(=O)c1ccc(OCCCCN(C)Cc2ccccc2)cc1	?	24%	18µM*	-12	i
Cc1nc2nc(C)c(NS(=O)(=O)c3ccc4c(c3)CCCC4)c(=O)n2[nH]1	i	59%	1%	7	i
COc1cccc(-c2cc(C(F)(F)F)nc(NCc3ccco3)n2)c1	i	26%	?	5	?
CNC(=O)c1c(NC(=O)c2ccc(S(=O)(=O)N3CCCc4ccccc43)cc2)sc2c1CCN(C)C2	i	?	21µM*	61	i
COc1ccc(/C=C/C(=O)c2ccccc2)cc1COc1ccccc1F	i	15µM*	?	-65*	?
CCCCCCN1C[C@H](n2cc(-c3ccc(F)cc3)nn2)[C@@H](O)C[C@@H]1c1ccc(Cl)cc1	?	.	.	-104*	?
Oc1c(CN2CCCCC2)ccc2cccnc12	?	5.2µM*	112%	-98*	?
Cc1ccc(C(=O)COc2cc(C)nc3nncn23)cc1	i	-17%	0%	11	i
Oc1ccc(Br)cc1-c1ccn[nH]1	i	38%	?	-3	i
CCOC(=O)/C(=C\C=C1/Sc2ccccc2N1CC)C(C)=O	i	0%	8%	?	5.2µM*
COc1ccccc1-c1oc2ccccc2c1-c1ccc2c(c1)OCO2	i	-5%	?	21	i

Screening results (PubChem)
